For 16 compounds, growth results are on record in PubChem BioAssay (NCI).

Molecules are shown by their SMILES. This is part of a sample that, as a whole, favours compounds with a hit. Of some 83,000 tested, about 20% had one in any assay.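 Negative percent growth values reflect cell death: -40 means 40% of the cells present at the start died, and -100 means all died.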 Unmarked numbers belong to inactive results. Calls of active or inactive are those of the source. The calls were made as follows: active = growth percent below 10; inactive = the rest.

Holding throughout (test): NCI-60 one-dose screen, 48 h (100 = growth as untreated, 0 = no growth, -100 = all killed)
Holding throughout (conditions): 10 µM unless noted

Assay [1] concerns T-47D breast.
Assay [2] deals with BT-549 breast.
Assay [3] deals with MDA-MB-435 melanoma.
In assay [4] the test system is SW-620 colon.
Assay [5] concerns MCF7 breast.
Assay [6] deals with HCT-116 colon.
Assay [7] concerns HCC-2998 colon.
The subject of assay [8] is KM12 colon.

On to `Cc1ccc(-c2c3c(N)c4c(nc3nc3c2c(C)nn3-c2ccccc2)CCC4)cc1`, for which the growth in assay [1] was 103%; in assay [2], 90.4%; in assay [3] it was 103%; in assay [4], 6.36% (active); in assay [5], 14.9%; in assay [6], -72.5% (active). The growth in assay [7] is 100%; in assay [8], 79.8%.

In the case of `C=C(CN1CCc2c([nH]c3ccccc23)C1)c1ccc(C(=O)Nc2ccon2)cc1`, the growth in assay [1] is 22.8%; in assay [2], 55.4%; in assay [3] it was 101%; in assay [4], 102%; in assay [5], 87.7%; in assay [6] it was 91.9%. For the same compound, the growth in assay [8] is 141%.

On to `CCCCCCCC[Si](OCC)(OCC)OCC`, for which the growth in assay [1] is 96.2%; in assay [2], 99.1%; in assay [3] it was 109%; in assay [4], 105%; in assay [5], 98.3%; in assay [6], 101%. Further, the values for the growth in assay [7] and in assay [8] were 105% and 103%, respectively.

As to `O=C(O)C1C(c2ccccc2)c2ccccc2C(O)C1CO` (stereo not drawn), the growth was 115% in assay [1]; 103% in assay [2]; 116% in assay [3]; 106% in assay [4]; 97% in assay [5]; 101% in assay [6]. The growth in assay [7] is 106%; in assay [8], 117%.

Take `Cc1nn2c(/C=C3/C(=O)Nc4cc(Cl)ccc43)c(-c3ccccc3)nc2s1`: the growth in assay [1] was -63% (active); in assay [2] it was 15.4%; in assay [3], -14.8% (active); in assay [4], -26.8% (active); in assay [5] it was 21%; in assay [6], -79% (active). Moreover, the growth was 120% in assay [7] and 78.7% in assay [8].

For `CCOC(=O)c1cnc2c(C)cc(C)cc2c1NCCCN(C)C`, the growth was 54.5% in assay [1]; 61.3% in assay [2]; 32.3% in assay [3]; 30.3% in assay [4]; 15.1% in assay [5]; 15.4% in assay [6]. Further, the growth in assay [7] was 29%; in assay [8] it was 31.6%.

With `COc1ccc2ncccc2c1Cc1c(OC)ccc2ncccc12`, the growth in assay [1] is 59.8%; in assay [2] it was 90.3%; in assay [3], 12.4%; in assay [4], 40.5%; in assay [5], 57%; in assay [6], 59.2%. Further, the growth in assay [8] is 52.1%.

As for `COC(=O)C1(NC(=O)CNC(=O)OCc2ccccc2)CCCC1`, the growth in assay [1] is 113%; in assay [2], 99.1%; in assay [3], 106%; in assay [4] it was 104%; in assay [5] it was 93.9%; in assay [6], 99.9%. For the same compound, the growth in assay [7] and in assay [8] was 108% each time.

For the compound `O=C1c2cc3c(cc2-c2c1c1ccc(Cl)cc1c(=O)n2CCCNCCO)OCO3`, the growth in assay [1] was -67.1% (active); in assay [2], -63.7% (active); in assay [3], -85% (active); in assay [4], -73.2% (active); in assay [5], -73.1% (active); in assay [6], -74.2% (active). Further, the growth in assay [7] was -89% (active); in assay [8], -78.4% (active).

On to `CCOC(=O)OCC(=O)[C@@]1(O)CC[C@H]2[C@@H]3CCC4=CC(=O)CC[C@]4(C)[C@H]3[C@@H](O)C[C@@]21C`, for which the growth was 91.4% in assay [1]; 101% in assay [2]; 111% in assay [3]; 98.3% in assay [4]; 94.9% in assay [5]; 98.3% in assay [6]. Besides, in assay [8], the growth is 106%.

Regarding `N#Cc1ncc(-c2ccc(C(F)(F)F)cc2)c(NC2CCCCCC2)n1`, the growth in assay [1] is 7.65% (active); in assay [2] it was 49.5%; in assay [3] it was 8.67% (active); in assay [4], 19.9%; in assay [5], 14%; in assay [6], 15.6%. Further, the growth in assay [7] is 73.2%; in assay [8], 22.3%.

In the case of `O[N+]1=CC=CCC1=S.On1ccccc1=S.[Zn]`, the growth in assay [1] was -84.9% (active); in assay [2], -84% (active); in assay [3], -82.8% (active); in assay [4], -77.2% (active); in assay [5], -75.6% (active); in assay [6] it was -88.1% (active). In addition, the growth in assay [7] is -76.3% (active); in assay [8] it was -88.3% (active).

Consider `COc1ccc(-c2cnc(SCC(=O)Nc3ccc(-c4nc5ccccc5s4)cc3)n2-c2ccc(OC)cc2)cc1`, for which the growth in assay [1] was 93.1%; in assay [2], 108%; in assay [3], 114%; in assay [4] it was 110%; in assay [5], 47.4%; in assay [6] it was 107%. Further, the growth in assay [8] was 113%.

Regarding `COc1cc(-c2nnc(-c3nc(-c4cc(OC)c(OC)c(OC)c4)n4ccccc34)o2)ccc1N`, the growth in assay [1] is 54.5%; in assay [2] it was 67.1%; in assay [3], 82.5%; in assay [4] it was 87%; in assay [5], 71.2%; in assay [6], 54.2%. Besides, the results for the growth in assay [7] and in assay [8] were 89.1% and 68.3%, respectively.

For the compound `CC(=O)OCC(=O)[C@@]1(O)CC[C@H]2[C@@H]3CCC4=CC(=O)CC[C@]4(C)[C@@]3(F)[C@@H](O)C[C@@]21C`, the growth in assay [1] is 109%; in assay [2] it was 103%; in assay [3] it was 115%; in assay [4] it was 98.3%; in assay [5], 87.3%; in assay [6], 106%. Besides, the growth in assay [8] was 109%.

In the case of `CCOC(=O)Nc1cc(-c2ccc(C)c(NS(C)(=O)=O)c2)nn2c(C)nnc12`, the growth was 23.3% in assay [1]; 49.5% in assay [2]; 9.2% (active) in assay [3]; 30.2% in assay [4]; 13% in assay [5]; 15.6% in assay [6]. The growth in assay [7] is -58% (active); in assay [8], 12.2%.
